Assay results reported in PubChem BioAssay.

Legend:
[1] = tested on: Botulinum neurotoxin type F light chain protease (Clostridium botulinum); test: Botulinum neurotoxin type F light chain protease inhibition, multiplex microsphere flow cytometry, validation set (AID 588459); conditions: multiplex microsphere protease substrate cleavage assay, at 10 µM, stronger effect = higher value
[2] = target: Botulinum neurotoxin type A (Clostridium botulinum) (UniProt P0DPI0); test: BoNT/A light chain protease inhibitors, biochemical, multiplex microsphere flow cytometry, validation set (AID 588460); conditions: at 10 µM, stronger effect = higher value
[3] = target: Lethal factor (Bacillus anthracis) (UniProt P15917); test: Lethal factor protease inhibitors, Bacillus anthracis, multiplex microsphere cleavage assay, validation set (AID 588461); conditions: flow cytometry, at 10 µM, stronger effect = higher value

Measured: inhibition

Sequence of Botulinum neurotoxin type A (Clostridium botulinum) (P0DPI0 whole entry, looked up): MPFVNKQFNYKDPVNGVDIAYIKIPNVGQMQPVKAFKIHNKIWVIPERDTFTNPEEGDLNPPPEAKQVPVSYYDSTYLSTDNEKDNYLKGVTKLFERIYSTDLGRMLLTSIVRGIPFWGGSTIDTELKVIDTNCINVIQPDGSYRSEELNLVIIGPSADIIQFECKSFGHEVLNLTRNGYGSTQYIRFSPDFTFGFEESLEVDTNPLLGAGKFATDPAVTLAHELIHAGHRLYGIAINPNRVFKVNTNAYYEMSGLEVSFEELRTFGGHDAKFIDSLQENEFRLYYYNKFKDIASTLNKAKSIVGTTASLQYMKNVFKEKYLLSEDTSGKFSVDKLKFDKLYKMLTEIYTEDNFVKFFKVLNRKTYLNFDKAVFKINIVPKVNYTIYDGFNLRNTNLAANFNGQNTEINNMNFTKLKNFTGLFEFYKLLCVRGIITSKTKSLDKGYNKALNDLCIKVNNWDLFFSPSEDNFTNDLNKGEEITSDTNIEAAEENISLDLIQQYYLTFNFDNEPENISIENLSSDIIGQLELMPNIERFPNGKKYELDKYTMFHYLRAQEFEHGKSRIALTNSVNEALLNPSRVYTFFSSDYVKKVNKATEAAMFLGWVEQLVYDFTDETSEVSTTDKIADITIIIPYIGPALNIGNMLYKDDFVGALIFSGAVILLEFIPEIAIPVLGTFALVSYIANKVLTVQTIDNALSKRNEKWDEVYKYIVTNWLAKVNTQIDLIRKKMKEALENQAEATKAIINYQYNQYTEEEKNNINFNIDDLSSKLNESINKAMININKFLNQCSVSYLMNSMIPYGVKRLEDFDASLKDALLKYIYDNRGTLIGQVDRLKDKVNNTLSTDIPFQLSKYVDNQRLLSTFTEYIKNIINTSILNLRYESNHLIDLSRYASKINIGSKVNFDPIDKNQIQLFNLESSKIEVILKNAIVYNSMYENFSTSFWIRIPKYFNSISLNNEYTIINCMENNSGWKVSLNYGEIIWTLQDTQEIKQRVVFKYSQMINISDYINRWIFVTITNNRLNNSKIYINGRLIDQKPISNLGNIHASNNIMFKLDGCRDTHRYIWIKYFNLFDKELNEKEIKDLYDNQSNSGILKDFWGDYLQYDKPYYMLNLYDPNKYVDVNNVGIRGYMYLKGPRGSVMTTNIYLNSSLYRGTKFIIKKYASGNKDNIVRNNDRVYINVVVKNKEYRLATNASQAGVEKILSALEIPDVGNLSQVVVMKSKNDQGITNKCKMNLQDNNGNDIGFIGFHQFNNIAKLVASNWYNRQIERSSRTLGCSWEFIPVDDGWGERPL
Sequence of Lethal factor (Bacillus anthracis) (P15917 whole entry, looked up): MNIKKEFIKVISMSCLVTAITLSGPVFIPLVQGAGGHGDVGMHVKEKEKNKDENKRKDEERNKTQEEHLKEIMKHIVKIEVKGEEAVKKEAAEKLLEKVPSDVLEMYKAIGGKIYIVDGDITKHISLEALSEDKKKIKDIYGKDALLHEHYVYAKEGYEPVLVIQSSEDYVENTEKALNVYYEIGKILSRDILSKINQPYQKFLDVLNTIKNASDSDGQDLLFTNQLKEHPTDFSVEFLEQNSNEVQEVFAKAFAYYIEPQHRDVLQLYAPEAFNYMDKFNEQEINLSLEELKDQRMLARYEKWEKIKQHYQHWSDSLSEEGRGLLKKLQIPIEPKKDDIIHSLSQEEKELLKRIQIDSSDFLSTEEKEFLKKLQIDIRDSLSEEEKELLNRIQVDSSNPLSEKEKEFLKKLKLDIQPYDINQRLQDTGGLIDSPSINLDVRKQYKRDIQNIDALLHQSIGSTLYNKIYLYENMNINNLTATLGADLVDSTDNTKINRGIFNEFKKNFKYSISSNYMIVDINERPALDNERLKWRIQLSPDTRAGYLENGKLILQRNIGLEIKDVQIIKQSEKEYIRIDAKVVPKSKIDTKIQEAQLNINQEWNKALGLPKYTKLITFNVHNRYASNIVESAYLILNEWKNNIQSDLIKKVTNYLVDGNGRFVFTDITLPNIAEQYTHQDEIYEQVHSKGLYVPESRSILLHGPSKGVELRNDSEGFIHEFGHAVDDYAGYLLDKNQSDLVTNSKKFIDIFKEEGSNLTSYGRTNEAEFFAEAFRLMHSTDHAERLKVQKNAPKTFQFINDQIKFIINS

CCOc1cc(C=O)ccc1OCCSc1ccc(C)cc1
inactive: [1] 1.3% | [2] 0.4% | [3] -3.6%

COc1ccc([C@H]2[C@H](C(=O)OC(C)(C)C)N3N=Cc4ccccc4C3C23C(=O)c2ccccc2C3=O)cc1OC (stereo partly drawn)
inactive: [1] -0.2% | [2] 0.5% | [3] -5.5%

CC(=O)c1c(C)[nH]c(C(=O)OCc2ccccc2)c1C
inactive: [1] 2.9% | [2] 0.8% | [3] -6.6%

CCC(=O)c1ccc(O)cc1
inactive: [1] 1.2% | [2] -0.4% | [3] -1.2%

COC1(C)CC2C(CC1OC(=O)c1cc([N+](=O)[O-])cc([N+](=O)[O-])c1)C2(C)C (stereo not drawn)
inactive: [1] -3.2% | [2] -0.5% | [3] -5.5%

COc1ccc(C(=O)NCCC2=CCCCC2)cc1[N+](=O)[O-]
inactive: [1] -5.9% | [2] -1.5% | [3] -4.6%

N#C/C(=C\c1ccc(O)c(O)c1)C(=O)NCCCc1ccccc1
inactive: [1] 1.8% | [2] 1.2% | [3] -2.8%

CCOC(=O)c1ncn2c1CN(C)C(=O)c1cc(F)ccc1-2
inactive: [1] -1.4% | [2] -1.4% | [3] -2.7%

C[C@H](NC(=O)NCCc1ccccc1)C(=O)O
inactive: [1] 0.5% | [2] -0.2% | [3] -0.6%

COc1ccc2cc([C@H](C)C(=O)O)ccc2c1
inactive: [1] 0.3% | [2] -0.1% | [3] -2.6%

FC(F)(F)c1ccc(-c2noc(CN3CCCN(C4CCCCC4)CC3)n2)cc1
inactive: [1] -2% | [2] -1.4% | [3] -7%
